“And” between values parts separate entries of the source, which are not always exact repeats. Identical values can stand only once. Inconclusive results are not listed. The source made the active and inactive calls.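 How the source made its calls, unless noted: active means normalized viability below 100% at a tested concentration; inactive means the rest.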
Tests used:
[1] = stimulators of nuclear beta-catenin in C2C12, primary screen, imaging, WNT3A-conditioned medium, mouse C2C12, NPC library (AID 1117326; in the data active means nuclear beta-catenin stimulation mostly above about 4.2%, no sharp cut-off; inactive means mostly below about 10%); details: stronger effect = higher value
[2] = stimulators of insulin release from INS-1E, primary screen, cell-based, 5 mM glucose, NPC library (AID 1117329;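 active means compound raises insulin release from rat beta cells at 5 mM glucose, no numeric limit stated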); details: rat INS-1E insulin secretion, at 10 µM, stronger effect = higher value
[3] = growth inhibition of GSK3B-pretreated HCT116 cells – cell-based, CellTiter-Glo, 0.2 to 20 µM (AID 1117336;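 active means compounds lowering colon cancer cell viability after pretreatment blocking the GSK3B kinase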); details: HCT116 viability after GSK3B inhibitor, at 20 µM, stronger effect = higher value
[4] = inhibition of endothelial tube formation, primary screen, imaging, VEGF stimulated, CD31 staining, tube area, NPC library (AID 1117340;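 active means compound that reduces growth-factor-driven endothelial tube area in a mixed cell culture, no cutoff stated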); details: VEGF-stimulated ADSC/ECFC co-culture, at 10 µM, stronger effect = higher value
[5] = glucagon-like peptide 1 release enhancers, primary assay, NCI-H716 cell line, NPC library (AID 1117341;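 active means compound raises GLP1 secretion from the human gut endocrine cells, with no numeric limit stated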); details: NCI-H716 cells, at 10 µM, stronger effect = higher value
[6] = HCT116 colon cancer cell growth inhibition, primary screen, CellTiter-Glo luminescence, NPC library (AID 1117342;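 active means compounds that lower survival of HCT116 colon cancer cells in the luminescence readout, no numeric limit stated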); details: at 20 µM (top of the series)
[7] = CellTiter-Glo luminescent readout of SW480 viability loss, NPC library primary (AID 1117343;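 active means compounds that lower viability of the colon cancer cells in the luminescence readout, with no numeric limit stated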); details: CellTiter-Glo luminescence; at 20 µM (top of the series) unless noted
[8] = decreased DLD-1 cellular survival, CellTiter-Glo luminescent readout, NPC compound collection, primary HTS (AID 1117346;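 active means compounds that lower survival of DLD-1 colon cancer cells in the luminescence readout, no cutoff given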); details: DLD-1 viability, CellTiter-Glo luminescence; at 20 µM (top of the series)
[9] = tested on: Aerobactin synthetase IucA (Klebsiella pneumoniae); assay: IucA aerobactin synthetase inhibitors, biochemical, Tocris library, absorbance (AID 1345561; call rule not given here;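 further: 100% = enzyme without compound and 0% = no enzyme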); details: purified IucA enzyme assay, absorbance (OD) read-out; stronger effect = lower value;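 tested at 8 µM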
[10] = growth inhibition of DIPG glioma cells, dose response, cell-based, SU-DIPG-XIII, MIPE4.0, CellTiter-Glo, qHTS (AID 1347061; cut-off not given, nearly all actives have AC50 up to about 37 µM;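 further: cells exposed to compound for 48 hours before readout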); details: SU-DIPG-XIII viability, CellTiter-Glo ATP luminescence
[11] = SU-DIPG-VI glioma cell viability, MIPE4.0 library, CellTiter-Glo luminescence, qHTS (AID 1347066; cut-off not given, nearly all actives have AC50 up to about 30 µM;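 further: cells exposed to compound for 48 hours before readout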); details: CellTiter-Glo ATP luminescence
[12] = sensitizers of A549 cells to miR-34 induction, primary screen, imaging, A549 dox-inducible miR-34, nuclei and caspase counts (AID 1347080;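 active means compounds whose cell count with miR-34 switched on is under 0.7 times the count with it off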); details: A549 miR-34 inducible, Hoechst nuclei count, 48 h
[13] = viability rescue of complex I mutant cybrids, primary screen, cell-based, galactose medium, ATP luminescence (AID 1645843;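 active means z-score of at least 1.8 in each of two replicates, scored against plate mean and spread of sample wells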;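 further: positive z means more ATP and so rescue of galactose-driven cybrid death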); details: complex I mutant cybrid cells, 72 h, stronger effect = higher value
[14] = growth inhibition of DIPG glioma cells, dose response, cell-based, SU-DIPG-XVII, MIPE5.0, CellTiter-Glo, qHTS (AID 1347060; cut-off not given, nearly all actives have AC50 up to about 26 µM;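 further: cells exposed to compound for 48 hours before viability readout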); details: SU-DIPG-XVII viability, CellTiter-Glo ATP luminescence
[15] = growth inhibition of DIPG glioma cells, dose response, cell-based, JHH-DIPG-1, MIPE4.0, CellTiter-Glo, qHTS (AID 1347062; cut-off not given, nearly all actives have AC50 up to about 27 µM;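 further: cells exposed to compound for two days before readout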); details: JHH-DIPG-1 viability, CellTiter-Glo ATP luminescence
[16] = viability loss in pontine glioma line – cell-based, SU-DIPG-XXV, MIPE5.0, CellTiter-Glo, qHTS, dose response (AID 1347065; cut-off not given, nearly all actives have AC50 up to about 26 µM;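 further: cells exposed to compound for 48 hours before ATP readout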); details: CellTiter-Glo ATP luminescence
[17] = SU-DIPG-XXV glioma cell viability, MIPE5.0 library, qHTS (AID 1347068; cut-off not given, nearly all actives have IC50 up to about 30 µM;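 further: cells exposed to compound for 48 hours before viability readout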)
[18] = survival rescue of mitochondrial mutant cells in low glucose, primary screen, MELAS cybrids, Rieske KO mouse fibroblasts, CellTiter-Glo (AID 1508586;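 active means mean z-score across replicates of 1.96 or higher in either the MELAS or the Rieske mutant cell line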;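 further: z relative to plate mean and SD of compound and empty wells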)
[19] = ovarian cancer cell viability with rucaparib, profiling panel, oncology-focused library, rucaparib conditional (AID 1508598); details: patient-derived ovarian cancer cells, CellTiter-Glo viability, 144 h, stronger effect = lower value
[20] = stronger effect = lower value, cell number ratio, induced over uninduced
[21] = measured here: relative caspase fold change +Dox/-Dox
[22] = measured here: total cells with miR-34 induction, stronger effect = lower value
[23] = measured here: total cells without miR-34 induction

Compound: OC(CN1CCC(Cc2ccc(F)cc2)CC1)c1ccc(Cl)cc1 (stereo not given)
- nuclear beta-catenin stimulation ([1]; at 10 µM): 2% (inactive)
- nuclear beta-catenin stimulation ([1]; stimulation, at 2 µM): 2.8%
- insulin secretion stimulation [2]: 2.2% (inactive)
- viability decrease [3]: 78.9% (active)
- tube area decrease [4]: -4.2% (inactive)
- GLP1 secretion stimulation [5]: 2.9% (inactive)
- inhibition of viability [6]: 78.6% (active)
- viability decrease (inhibition) [7]: 67.1% (active)
- viability decrease (inhibition) [8]: 75.2% (active)
- remaining activity [9]: 78.5% (inactive)
- outcome [10]: inactive
- outcome [11]: inactive
- fold change [12, 20]: 1.15 (inactive) and 0.894 (inactive)
- fold change [12, 21]: 0.858 and 1.23
- cell count [12, 22]: 6880 and 8360
- cell count [12, 23]: 6000 and 9350
- z-score [13]: -0.6 (inactive) and 0.185 (inactive)

Compound: CC1(c2ccccc2)OC(C(=O)O)=CC1=O (stereo not given)
- nuclear beta-catenin stimulation ([1]; at 10 µM): 0.9% (inactive)
- nuclear beta-catenin stimulation ([1]; stimulation, at 2 µM): 1.2%
- insulin secretion stimulation [2]: 0.9% (inactive)
- viability decrease [3]: 1.95% (inactive)
- tube area decrease [4]: 0.2% (inactive)
- GLP1 secretion stimulation [5]: 1.1% (inactive)
- inhibition of viability [6]: -7.4% (inactive)
- viability decrease (inhibition) [7]: 4.5% (inactive)
- viability decrease (inhibition) [8]: 4.95% (inactive)
- remaining activity [9]: 122% (inactive)
- fold change [12, 20]: 0.98 (inactive)
- fold change [12, 21]: 0.832
- cell count [12, 22]: 9820
- cell count [12, 23]: 10000
- z-score [13]: -0.34 (inactive)

Compound: O=C(NOCC1CC1)c1ccc(F)c(F)c1Nc1ccc(I)cc1Cl
- nuclear beta-catenin stimulation ([1]; at 10 µM): 1.5% (inactive)
- nuclear beta-catenin stimulation ([1]; stimulation, at 2 µM): 1.7%
- insulin secretion stimulation [2]: -0.4% (inactive)
- viability decrease [3]: 43.3% (inactive)
- tube area decrease [4]: 104% (active)
- GLP1 secretion stimulation [5]: 9.6% (inactive)
- inhibition of viability [6]: 87.4% (active)
- viability decrease (inhibition) [7]: 133% (active)
- viability decrease (inhibition) [8]: 92.4% (active)
- AC50 [14]: 2.35 µM (active)
- AC50 [10]: 11.8 µM (active)
- AC50 [15]: 16.6 µM (active)
- AC50 [16]: 2.35 µM (active)
- AC50 [11]: 10.5 µM (active)
- IC50 [17]: 13.2 µM (active)
- fold change [12, 20]: 1.1 (inactive)
- fold change [12, 21]: 0.574
- cell count [12, 22]: 3240
- cell count [12, 23]: 2940
- z-score ([18]; MELAS cybrid survival, CellTiter-Glo 48 h, stronger effect = higher value): -0.582 (inactive)
- z-score ([18]; Rieske KO mouse fibroblast survival, CellTiter-Glo 72 h): 0.299
- viability ([19]; at 0.000305 µM, OCI-C5x cells, with rucaparib 10 µM, 100% = cells with rucaparib alone): 116% (inactive)
- viability ([19]; at 0.000305 µM, OCI-C5x cells, without rucaparib): 119% (inactive)
- viability ([19]; at 0.000305 µM, OCI-P5x cells, with rucaparib 20 µM, 100% = cells with rucaparib alone): 142% (inactive)
- viability ([19]; at 0.000305 µM, OCI-P5x cells, without rucaparib): 100% (inactive)
- viability ([19]; at 0.00122 µM, OCI-C5x cells, with rucaparib 10 µM, 100% = cells with rucaparib alone): 112% (inactive)
- viability ([19]; at 0.00122 µM, OCI-C5x cells, without rucaparib): 120% (inactive)
- viability ([19]; at 0.00122 µM, OCI-P5x cells, with rucaparib 20 µM, 100% = cells with rucaparib alone): 135% (inactive)
- viability ([19]; at 0.00122 µM, OCI-P5x cells, without rucaparib): 109% (inactive)
- viability ([19]; at 0.00488 µM, OCI-C5x cells, with rucaparib 10 µM, 100% = cells with rucaparib alone): 123% (inactive)
- viability ([19]; at 0.00488 µM, OCI-C5x cells, without rucaparib): 118% (inactive)
- viability ([19]; at 0.00488 µM, OCI-P5x cells, with rucaparib 20 µM, 100% = cells with rucaparib alone): 126% (inactive)
- viability ([19]; at 0.00488 µM, OCI-P5x cells, without rucaparib): 97.9% (active)
- viability ([19]; at 0.0195 µM, OCI-C5x cells, with rucaparib 10 µM, 100% = cells with rucaparib alone): 115% (inactive)
- viability ([19]; at 0.0195 µM, OCI-C5x cells, without rucaparib): 127% (inactive)
- viability ([19]; at 0.0195 µM, OCI-P5x cells, with rucaparib 20 µM, 100% = cells with rucaparib alone): 122% (inactive)
- viability ([19]; at 0.0195 µM, OCI-P5x cells, without rucaparib): 107% (inactive)
- viability ([19]; at 0.0781 µM, OCI-C5x cells, with rucaparib 10 µM, 100% = cells with rucaparib alone): 121% (inactive)
- viability ([19]; at 0.0781 µM, OCI-C5x cells, without rucaparib): 111% (inactive)
- viability ([19]; at 0.0781 µM, OCI-P5x cells, with rucaparib 20 µM, 100% = cells with rucaparib alone): 124% (inactive)
- viability ([19]; at 0.0781 µM, OCI-P5x cells, without rucaparib): 110% (inactive)
- viability ([19]; at 0.313 µM, OCI-C5x cells, with rucaparib 10 µM, 100% = cells with rucaparib alone): 121% (inactive)
- viability ([19]; at 0.313 µM, OCI-C5x cells, without rucaparib): 119% (inactive)
- viability ([19]; at 0.313 µM, OCI-P5x cells, with rucaparib 20 µM, 100% = cells with rucaparib alone): 106% (inactive)
- viability ([19]; at 0.313 µM, OCI-P5x cells, without rucaparib): 92.7% (active)
- viability ([19]; at 1.25 µM, OCI-C5x cells, with rucaparib 10 µM, 100% = cells with rucaparib alone): 104% (inactive)
- viability ([19]; at 1.25 µM, OCI-C5x cells, without rucaparib): 117% (inactive)
- viability ([19]; at 1.25 µM, OCI-P5x cells, with rucaparib 20 µM, 100% = cells with rucaparib alone): 87.2% (active)
- viability ([19]; at 1.25 µM, OCI-P5x cells, without rucaparib): 90.5% (active)
- viability ([19]; at 5 µM, OCI-C5x cells, with rucaparib 10 µM, 100% = cells with rucaparib alone): 87.6% (active)
- viability ([19]; at 5 µM, OCI-C5x cells, without rucaparib): 116% (inactive)
- viability ([19]; at 5 µM, OCI-P5x cells, with rucaparib 20 µM, 100% = cells with rucaparib alone): 61% (active)
- viability ([19]; at 5 µM, OCI-P5x cells, without rucaparib): 63.3% (active)

Source: PubChem BioAssay
